Reference: PubChem BioAssay AID686978 (National Center for Advancing Translational Sciences (NCATS), 2013)
About 64,000 (15%) of roughly 420,000 compounds were called active. Not shown: some 27% with an inconclusive outcome. Calls follow the shape of the dose curve; as a rule, active = well fitted inhibition curve with a large enough effect; inconclusive = small, poorly fitted or top-dose-only effect; inactive = flat fitted curve, though single readings scatter. The list is a sample of the results.

test: qHTS for Inhibitors of human tyrosyl-DNA phosphodiesterase 1 (TDP1): qHTS in cells in absence of CPT; conditions: DT40 Tdp1-/- hTDP1 cells, no CPT, ATP luminescence, 48 h; activity change, negative = growth inhibition: at 46.2 µM (top of the series); also: nearly all actives have a fitted effect of over 55% in size
Outline: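 Chicken DT40 Tdp1-/- cells stably complemented with human TDP1 were seeded at 400 cells/well with DMSO in place of 20 nM camptothecin. After compound pinning, cells grew at least 48 hr at 37 °C; viability read by CellTiter-Glo luminescence.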
% is scaled to controls: 0 for no effect and ±100 for the full control effect; potency is read from the fitted curve at half-maximal effect.

Structure (SMILES)	activity change, negative = growth inhibition	Potency
Cc1ccc(OCCNC(=O)CN2C(=O)NC3(CCCC3)C2=O)cc1	-13.8% (inactive)	
COC(=O)c1cc(NC(=O)CN2CCN(C(C)=O)CC2)cc(C(=O)OC)c1	-5.06% (inactive)	
Cc1[nH]c2ccccc2c1C(=O)C(=O)N(C)c1ccccc1	-24.6% (inactive)	
COc1ccccc1NC(=O)C1CCN(C(=O)c2ccc(C(C)(C)C)cc2)CC1		16.4 µM (active)
Cc1ccc(CNC(=O)Nc2nnc([C@H]3C[C@H](O)[C@@H](CO)O3)s2)cc1	17.4% (inactive)	
O=C(CSc1ncccn1)N1CCCC1	-10.3% (inactive)	
O=C(NCc1ccccc1)c1ccc(CNc2c(N3CCCC3)c(=O)c2=O)cc1	6.59% (inactive)	
Cc1onc(C(=O)Nc2ccc3c(c2)OCO3)c1[N+](=O)[O-]	-0.294% (inactive)	
O=C1N=C2SCCN2/C1=C\c1c(Cl)cccc1Cl	-11.7% (inactive)	
Cc1cccc(C)c1-n1nnnc1C1(C)CCC(=O)N1CCOc1ccccc1 (centres undefined)	-25.8% (inactive)	
CCCCN1C(=O)CC(N2CCOCC2)C1=O (centres undefined)	-1.99% (inactive)	
CCN(CC(=O)NCc1ccc(F)cc1)S(=O)(=O)c1ccc(Cl)s1	-10.1% (inactive)	
COCCCN1C(=O)C(=O)/C(=C(/O)c2ccc(S(=O)(=O)N3CCOCC3)cc2)C1c1ccc(F)cc1 (centres undefined)	17.4% (inactive)	
O=C(Nc1ncc([N+](=O)[O-])s1)C1COc2ccccc2O1 (centres undefined)		18.4 µM (active)
Cc1ccc(Cn2nnc3c(=O)n(CC(=O)N4CCCCC4)cnc32)cc1	-21.5% (inactive)	
Cc1ccc(/C=N/NC(=O)COc2ccccc2-c2ccccc2)cc1		0.184 µM (active)
O=C(NCCc1ccccc1)C1CC1	19.3% (inactive)	
CCOc1ccc(N(CC(=O)NC2CCCCCC2)S(=O)(=O)c2c(C)[nH]c(=O)[nH]c2=O)cc1	10.1% (inactive)	
OC(COc1ccc2c(c1)CCC2)CN1CCN(c2cccc(Cl)c2)CC1 (centres undefined)		18.4 µM (active)
CCC(=O)NCCc1nc2ccccc2n1CC	-1.27% (inactive)	
CCN(Cc1cc2cc(C)ccc2[nH]c1=O)S(=O)(=O)c1ccccc1	-13% (inactive)	
Cc1cc(C(=O)NNS(=O)(=O)c2ccccc2C(F)(F)F)nn1C(C)(C)C	-11.6% (inactive)	
O=C(CCCOc1ccc(Cl)cc1Cl)NNC(=O)C1CCC1	-1.44% (inactive)	
CC(=NNC(=O)c1ccc2nc[nH]c2c1)c1ccc(Br)cc1	-25.5% (inactive)	
CCC(=O)Nc1nc(OC)cc(OC)n1	-21.4% (inactive)	
Cc1cc(N2CCN(Cc3ccc4c(c3)OCO4)CC2)n2ncnc2n1	-17.8% (inactive)	
CC1O[C@H](OC2C(COC3OC(CO)C(O)[C@H](O)C3O)OC(OC3CC[C@]4(C)C(CC[C@@]5(C)[C@@H]4C=C[C@]46OC[C@@]7(CCC(C)(C)C[C@H]74)C(O)C[C@@]56C)C3(C)C)C(O)C2O)C(O)C(O)C1O (some centres undefined)	7.51% (inactive)	
Cc1[nH]c2ccccc2c1/C=C(/C#N)C(=O)NC(C)C	-9.84% (inactive)	
Cc1ccc2cc(C)c(N3CCN(c4ccc(F)cc4)CC3)nc2c1	-3.8% (inactive)	
